# In PubChem BioAssay AID686979 (National Center for Advancing Translational Sciences (NCATS), 2013):
# Hit rate of the full screen: of about 420,000 compounds, about 50,000 (12%) were called active. Roughly 26% stayed inconclusive and do not appear here. The call rests on the fitted dose curve; in most records, active means well fitted inhibition curve with a large enough effect; inconclusive means small, poorly fitted or top-dose-only effect; inactive means flat fitted curve, though single readings scatter. Only a selection was taken, and actives are over-represented in it overall.
# Experiment: qHTS for Inhibitors of human tyrosyl-DNA phosphodiesterase 1 (TDP1): qHTS in cells in presence of CPT; further: nearly all actives have a fitted effect of over 55% in size
# Details: chicken DT40 Tdp1-/-;hTDP1 cells + 20 nM CPT, ATP luminescence, 48 h; series mostly up to 46.2 µM; activity change, negative = growth inhibition: at the top concentration
# Procedure, shortened: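 Chicken DT40 Tdp1-/- cells stably complemented with human TDP1 were seeded at 400 cells/well in medium containing 20 nM camptothecin, exposed to pin-transferred compounds, and grown at 37 °C for at least 48 hr. Viability was read as ATP luminescence.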
# On the % scale 0 is the no-effect control and ±100 the full control effect; potency means the concentration at half of the fitted maximal effect.
Structure (SMILES),"activity change, negative = growth inhibition",Potency
Cc1cccc(NC(=S)NC(=O)c2ccc(Br)o2)c1,0.885% (inactive),
Cc1ccc(C2=CSC3=NS(=O)(=O)CCN23)cc1C,-16% (inactive),
CCC(=O)Nc1ccccc1C(=O)N1CCN(Cc2ccccc2)CC1,-9.21% (inactive),
O=C(NCCCN1CCOCC1)c1cc(-c2cccc(O)c2)on1,-24.8% (inactive),
CN(C)CC(C)(C)CNC(=O)c1cc(Br)cc(Br)c1O,-3.33% (inactive),
COc1ccc([N+](=O)[O-])cc1NC(=O)CC1SC(=Nc2cccc(C)c2C)N(/N=C(\C)c2ccc(C)cc2)C1=O (centres undefined),12.7% (inactive),
CC1Cc2[nH][nH]c(=O)c2C(C2CCCC2)O1 (centres undefined),-16.1% (inactive),
Cc1cccc(C(=O)NC(=S)N(C)C2CCCCC2)c1,,29.1 µM (active)
O=C(/C=C/c1ccc(Cl)c([N+](=O)[O-])c1)c1ccc(O)cc1,,4.11 µM (active)
C[C@H]1CN([C@@H](C)CO)C(=O)CCCn2nncc2CO[C@@H]1CN(C)S(=O)(=O)c1cccc(C#N)c1,23% (inactive),
Cc1ccc(S(=O)(=O)N2CCN(C)CC2)cc1C(=O)NC1CCCCC1,-7.5% (inactive),
CS(=O)(=O)Nc1ccc(C2=NN(S(C)(=O)=O)C(c3cccs3)C2)cc1 (centres undefined),-4.9% (inactive),
Cc1c(C)n(Cc2ccc(Cl)cc2)c2ccc(C(=O)N3CCN(c4ccccc4F)CC3)cc12,,18.4 µM (active)
CCc1cc2c(NC3CCCC3)ncnc2s1,,7.31 µM (active)
CCN(CC)c1ccc(C(=O)Nn2c(C)nc3ccccc3c2=O)cc1,-17.4% (inactive),
CCOCCC(=O)Nc1ccc2c(c1)c(=O)n(C)n2-c1ccc2ccccc2c1,,1.46 µM (active)
CN(Cc1ccc(CNC[C@H]2O[C@@H](n3cnc4c(N)ncnc43)[C@H](O)[C@@H]2O)o1)S(C)(=O)=O,-7.47% (inactive),
CC(C)(CCl)C(=O)Nc1ccc(Sc2ccc(F)cc2)cc1,,5.8 µM (active)
CCCS(=O)(=O)N1CCCC(C(=O)N2CCN(c3ccccc3)CC2)C1 (centres undefined),-5.02% (inactive),
O=C(CN1CCN(c2ccc(Cl)cc2)CC1)N1CCCC1,-27.3% (inactive),
O=C(CC1CCCCC1)NCc1ccco1,16.5% (inactive),
CC(=O)c1c(C)[nH]c(C(=O)Nc2cc(S(=O)(=O)N(C)C)ccc2C)c1C,-11.6% (inactive),
COc1ccc(-c2ccc(C(=O)NC(C)C)c3occc23)c(C)c1,,14.6 µM (active)
COc1ccc(NC(=O)Cn2c(=O)cc(C)c3c(C)nn(-c4cccc(Cl)c4C)c32)cc1OC,-8.29% (inactive),
CC1(C(=O)NS(=O)(=O)Cc2cccc(Cl)c2)CCN1C(=O)Cc1ccccc1 (centres undefined),-21.3% (inactive),

Structure (SMILES),"activity change, negative = growth inhibition",Potency
CCc1ccc2ncc3c(-c4ccc(C)cc4)nn(CC(=O)NCc4ccccc4)c3c2c1,-20.3% (inactive),
COc1cccc(CNc2nc(NCc3ccccc3OC)nc3ccsc23)c1,,9.2 µM (active)
COc1cc(OC)cc(C(=O)NCC(=O)OCC(=O)NC(C)CCc2ccccc2)c1 (centres undefined),-22% (inactive),
CNC(=S)N1CCN(c2ccccn2)CC1,-0.34% (inactive),
Clc1cccc(N=C2NN=C(c3ccc4c(c3)OCCO4)CS2)c1,,20.6 µM (active)
Cc1ccnc(SCC(N)=O)n1,-14.1% (inactive),
CC(C)(C)OC(=O)C1=C(CO)CS[C@@H]2[C@H](NC(=O)Cc3ccccc3)C(=O)N12,4.65% (inactive),
O=C(CN1CCC(O)(c2cccc(C(F)(F)F)c2)CC1)NCCc1ccccc1,-7.6% (inactive),
COc1cccc(CNS(=O)(=O)c2csc(C(N)=O)c2)c1,-15.7% (inactive),
O=C(Nc1nc(-c2ccncc2)cs1)C1COc2ccccc2O1 (centres undefined),,20.6 µM (active)
CCOC(=O)c1c(NC(=S)Nc2ccccc2)sc2c1CCN(C)C2,-6.24% (inactive),
CNc1ccc([N+](=O)[O-])cc1C(=O)O,5.24% (inactive),
CCOc1ccc(N(C(=O)c2snc(C(N)=O)c2N)C(C(=O)NCC2CCCO2)c2c[nH]c3ccccc23)cc1 (centres undefined),-75.3% (inactive),
Cc1cc(C)cc(NC(=O)Cn2c(=O)c3ccccc3n3nncc23)c1,9.23% (inactive),
CCN(CC)Cc1c(C(=O)N/N=C/c2cccc(OCc3ccc(F)cc3)c2)nnn1-c1nonc1N,-7.48% (inactive),
COc1ccc(S(=O)(=O)N2CCOC23CCN(S(=O)(=O)c2ccc([N+](=O)[O-])cc2)CC3)cc1,,11.6 µM (active)
CCn1cc(C(=O)N2CCN(c3cc(Cl)ccc3C)CC2)c(=O)c2cc(S(=O)(=O)N3CCCC3)ccc21,,23.1 µM (active)
Cc1cc(C)cc(NS(=O)(=O)c2ccc(-c3cc(C)no3)s2)c1,,2.59 µM (active)
CCOC(=O)CNc1nc(Cl)nc(Nc2ccc(OC)cc2OC)n1,-6.66% (inactive),
O=C1CCC/C=C\C[C@@H](CC(=O)N(CCO)Cc2ccccc2)C(=O)NCCO1,-3.1% (inactive),
CN1C[C@@H](CO)O[C@@H](n2cnc3c(N4CCN(CCO)CC4)ncnc32)C1,-0.685% (inactive),
Cc1n[nH]c(=O)c2c1nnn2Cc1ccc(F)cc1,-4.85% (inactive),
CC(C)OC(=O)CC(=O)CC(O)c1cccc([N+](=O)[O-])c1 (centres undefined),-7.73% (inactive),
CC1CCCCC1NC(=O)Cn1cnc2c1c(=O)n(C)c(=O)n2C (centres undefined),-10.2% (inactive),
Cc1nnc(SCC2=C(C(=O)O)N3C(=O)C(NC(=O)Cn4nc(C)c(Cl)c4C)C3SC2)s1 (centres undefined),-15.2% (inactive),

Structure (SMILES),"activity change, negative = growth inhibition",Potency
CC(C)n1c(-c2ccncc2)n[nH]c1=S,5.83% (inactive),
CCc1ccc(C2C(C#N)=C(N)N(N(C)C)C3=C2C(=O)CCC3)s1 (centres undefined),-18.2% (inactive),
O=C(Cc1nc2ccccc2[nH]c1=O)c1ccc(Cl)cc1,-3.26% (inactive),
COc1ccc(CN(CC(=O)NC2CCCC2)C(=O)CCC(=O)Nc2cc(C)on2)cc1,-25.2% (inactive),
COc1ccc(C(=O)CN2C(=O)NC3(CCc4ccccc43)C2=O)c(OC)c1 (centres undefined),-14.2% (inactive),
CC1(C)OC(=O)C2=C(C[C@@H](C3CC3)O[C@H]2c2ccc(Cl)cc2)O1,-2.98% (inactive),
COc1cc(C(F)(F)F)nc2c(Br)c(C(C)(C)C)nn12,-7.92% (inactive),
O=C(CCN1C(=O)[C@H]2CC=CC[C@H]2C1=O)NCc1nc(-c2ccccc2)no1,-5.36% (inactive),
COc1ccc(CNc2nccs2)cc1,-19.3% (inactive),
CCOC(=O)C1=CN(Cc2ccc(Br)cc2)S(=O)(=O)NC1C (centres undefined),-10.2% (inactive),
O=C(CSc1nncn1-c1cccnc1)N1CCOCC1,18.2% (inactive),
Cc1ccc(C(=O)OCC(=O)N2CC(C)CC(C)C2)cc1S(=O)(=O)N1CCCCC1 (centres undefined),-15.4% (inactive),
O=C(CSc1ccc(-c2ccc(Br)cc2)nn1)NCC1CCCO1 (centres undefined),-19.8% (inactive),
Cc1ccc(S(=O)(=O)n2oc(=O)c(C3CCCCC3)c2N)cc1,0.443% (inactive),
COc1ccc(C2=NOC(COC(=O)c3ccc4ccccc4n3)C2)cc1 (centres undefined),-5.82% (inactive),
Cc1c(C)n(Cc2ccc(Cl)cc2)c2ccc(C(=O)NCCc3ccc(S(N)(=O)=O)cc3)cc12,,18.4 µM (active)
O=c1nc(NO)ccn1C1CCCO1 (centres undefined),-3.51% (inactive),
CCC(=O)NC(NCC1CCCO1)C(Cl)(Cl)Cl (centres undefined),-12.2% (inactive),
COc1ccc(NC(=O)CS(=O)(=O)c2ccccc2)cc1,31.2% (inactive),
COc1ccc(C(=O)OCC(=O)Nc2cccc(C(C)=O)c2)cc1OC,-1.13% (inactive),
Cc1cc(C)nc(N/N=C/c2ccncc2)n1,10.1% (inactive),
COC(=O)c1cn(CC(=O)NCc2cccs2)c2ccccc12,-11% (inactive),
O=C(NC1CCN(S(=O)(=O)c2ccc(F)cc2)CC1)c1ccccc1,22.4% (inactive),
COc1ccc(S(=O)(=O)N2CCCC(C(=O)Nc3ccc(NC(=O)c4ccccn4)cc3)C2)cc1 (centres undefined),,7.31 µM (active)
